Test results: PubChem BioAssay (NCATS)
Where “and” joins values, the source holds several entries; their conditions need not be identical. Equal entries are not always repeated. Records with an inconclusive call do not appear. More than one record can exist for a structure, and the calls need not agree. Calls of active or inactive are those of the source. Calls follow the shape of the dose curve; as a rule, active = well fitted cell-killing curve with a large enough effect; inconclusive = small, poorly fitted or top-dose-only effect, or effect the other way; inactive = flat fitted curve, though single readings scatter.

Assay: qHTS assay for cell viability of the p53RE-bla HCT-116 cell line (AID 743292); also: nearly all actives have a fitted effect of over 55% in size
Conditions: p53RE-bla HCT-116 viability, ATP luminescence, 16 h; series mostly up to 95 µM; activity change, negative = cytotoxicity: at the top concentration
Description: U.S. Tox21 Program National Center for Advancing Translational Sciences [NCATS] NIH Chemical Genomics Center [NCGC] U.S. Environmental Protection Agency [EPA] National Institutes of Environmental Health Sciences [NIEHS] National Toxicology Program [NTP] U.S. Food and Drug Administration [FDA] Tox21 Assay Overview: The CellTiter-Glo Luminescent Cell Viability Assay (Promega, Madison, WI) is a homogeneous method to determine the number of viable cells in culture based on quantitation of the ATP present, which signals the presence of metabolically active cells. This cell viability assay was used to screen environmental chemicals in the CellSensor p53RE-bla HCT-116 cell line (Invitrogen).
Tox21 Assay Protocol Summary: Cell viability after compound treatment was measured using a luciferase-coupled ATP quantitation assay (CellTiter-Glo viability assay, Promega, Madison, WI) in CellSensor p53RE-bla HCT-116 cell line (Invitrogen). Total intracellular ATP content corresponds to the number of metabolically competent cells after compound treatment. The cells were dispensed at 4,000 cells/5 uL/well in 1,536-well white/solid bottom assay plates using a Flying Reagent Dispenser (Aurora Discovery, San Diego, CA). The cells were incubated for 5 h at 37 C, followed by the addition of 23 nL of compounds dissolved in DMSO, positive controls or DMSO only using a pintool work station (Kalypsys, San Diego, CA). The assay plates were incubated for 16 h at 37 C, followed by the addition of 5 uL/well of CellTiter-Glo reagent. After 30 min incubation at room temperature, the luminescence intensity of the plates was measured using a ViewLux plate reader (PerkinElmer, Shelton, CT).
% is scaled to controls: 0 for no effect and ±100 for the full control effect; potency is read from the fitted curve at half-maximal effect.

SMILES	Potency	activity change, negative = cytotoxicity
c1ccc2c(c1)-c1cccc3c1c-2cc1ccccc13	inactive	
CCCCCCCC[N+](CCCCCCCC)(CCCCCCCC)CCCCCCCC	44.7 µM (active)	
Cc1cc(C(C)(C)CC(C)(C)C)ccc1OCCOCC[N+](C)(C)Cc1ccccc1		-16.9% (inactive)
O=[N+]([O-])c1cc([N+](=O)[O-])c2ccc(S(=O)(=O)O)cc2c1O		3.67% (inactive)
O=C1OC2(c3cc(Br)c(O)c(Br)c3Oc3c2cc(Br)c(O)c3Br)c2c(Cl)c(Cl)c(Cl)c(Cl)c21	39.8 µM (active)	
CNc1ccc(O)cc1	70.8 µM (active)	
CN1[C@H]2CC(OC(=O)[C@H](CO)c3ccccc3)C[C@H]1[C@H]1O[C@H]12 (stereo partly specified)	inactive	
O=c1oc2cc(O)ccc2c2oc3cc(O)ccc3c12		9.38% (inactive)
CC1(C)CCC(C)(C)c2cc(C(=O)Nc3ccc(C(=O)O)cc3)ccc21		-24% (inactive)
CN(C)c1ccc(C2(c3ccc(N(C)C)cc3)OC(=O)c3cc(N(C)C)ccc32)cc1		1.35% (inactive)
CCCCCC/C(C=O)=C\c1ccccc1		-3.13% (inactive)
CC1CCC(C(C)C)C(O)C1 (stereo unspecified)		6.98% (inactive)
CCC(C)Nc1ccc(NC(C)CC)cc1 (stereo unspecified)	35.5 µM (active) and 28.2 µM (active)	
O=Cc1ccc(Cl)c(Cl)c1		-2.35% (inactive)
O=C(/C=C/c1ccc(O)c(O)c1)OC1C[C@](O)(C(=O)O)C[C@@H](O)[C@H]1O (stereo partly specified)	inactive	
O=C(OCC(COC(=O)c1ccccc1)(COC(=O)c1ccccc1)COC(=O)c1ccccc1)c1ccccc1		-8.78% (inactive)

SMILES	Potency	activity change, negative = cytotoxicity
CO[C@H]1/C=C/O[C@@]2(C)Oc3c(C)c(O)c4c(O)c(c5c(c4c3C2=O)NC2(CCN(CC(C)C)CC2)N=5)=NC(=O)/C(C)=C\C=C\[C@H](C)[C@H](O)[C@@H](C)[C@@H](O)[C@@H](C)[C@H](OC(C)=O)[C@@H]1C		-11.4% (inactive)
c1ccc2c(c1)ccc1cc3c(ccc4ccccc43)cc12		5.81% (inactive)
CC/C(=C(\c1ccccc1)c1ccc(OCCN(C)C)cc1)c1ccc(O)cc1	70.8 µM (active)	
Cc1cc(Nc2ccc(O)cc2)ccc1N		-22.8% (inactive)
Cc1cc(O)c(C(C)(C)C)cc1Sc1cc(C(C)(C)C)c(O)cc1C	28.2 µM (active) and 25.1 µM (active)	
CC(=O)Nc1ccc(C(=O)CCl)cc1		12.1% (inactive)
Nc1ccc2cc3ccccc3cc2c1		1.63% (inactive)
C=C(C)c1ccccc1		-3.51% (inactive)
ClC1=C(Cl)C(Cl)(Cl)C(Cl)=C1Cl	25.1 µM (active) and inactive	
C=CC(=O)OCCOCCOC(=O)C=C		25.7% (inactive)
O=C=Nc1ccc(Cc2ccc(N=C=O)cc2)cc1	inactive	
C/C=C1\C(=O)C[C@H]2[C@@H]3CCC4=CC(=O)CC[C@]4(C)[C@H]3CC[C@]12C		-22.8% (inactive)
c1cc(OCC2CO2)cc(OCC2CO2)c1 (stereo unspecified)		-5.04% (inactive)
Oc1ccc2cc(SSc3ccc4cc(O)ccc4c3)ccc2c1		-16.7% (inactive)
Cc1cccc(O)c1C		-0.711% (inactive)
